This is part of a sample that, as a whole, favours compounds with a hit. Of some 83,000 tested, about 20% had one in any assay.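 96-well plates, one dose, 48 hours. Percent growth reported; active if below 10.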 A number with no mark means an inactive call. Calls of active or inactive are those of the source.
Experiments:
Test in all cases: NCI-60 one-dose screen, 48 h (100 = growth as untreated, 0 = no growth, -100 = all killed)
Details in all cases: 10 µM unless noted
HCT-15 colon = system: HCT-15 colon
HT29 colon = system: HT29 colon
SNB-75 CNS = system: SNB-75 CNS
SNB-19 CNS = system: SNB-19 CNS
U251 CNS = system: U251 CNS
PC-3 prostate = system: PC-3 prostate
SK-MEL-5 melanoma = system: SK-MEL-5 melanoma
UACC-62 melanoma = system: UACC-62 melanoma
LOX IMVI melanoma = system: LOX IMVI melanoma
SK-MEL-28 melanoma = system: SK-MEL-28 melanoma
SK-MEL-2 melanoma = system: SK-MEL-2 melanoma
EKVX NSCLC = system: EKVX NSCLC
SN12C renal = system: SN12C renal
UO-31 renal = system: UO-31 renal
TK-10 renal = system: TK-10 renal
CAKI-1 renal = system: CAKI-1 renal
A498 renal = system: A498 renal
CCRF-CEM leukemia = system: CCRF-CEM leukemia
MOLT-4 leukemia = system: MOLT-4 leukemia
ACHN renal = system: ACHN renal

Structure (SMILES)	growth (HCT-15 colon) [%]	growth (HT29 colon)	growth (SNB-75 CNS)	growth (SNB-19 CNS)	growth (U251 CNS)	growth (PC-3 prostate) [%]	growth (SK-MEL-5 melanoma)	growth (UACC-62 melanoma)	growth (LOX IMVI melanoma)	growth (SK-MEL-28 melanoma)	growth (SK-MEL-2 melanoma)	growth (EKVX NSCLC)	growth (SN12C renal)	growth (UO-31 renal)	growth (TK-10 renal)	growth (CAKI-1 renal)	growth (A498 renal)	growth (CCRF-CEM leukemia)	growth (MOLT-4 leukemia)	growth (ACHN renal)
O=C(NNc1nc2cc(F)ccc2n2c(CN3CCOCC3)ccc12)c1ccccc1	16.9	1.95% (active)	46.1%	18.8%	-34.5% (active)	22.9	-9.55% (active)	-4.27% (active)	-39.6% (active)	15.7%	34.6%	14.2%	10.1%	12.1%	46%	7.45% (active)	-22.4% (active)	3.36% (active)	2.3% (active)	
COCC(=O)Oc1cc(-c2ccc(C)cc2C)c(OC(=O)COC)c(-c2ccc(C)cc2C)c1	10.2	34.3%	80.4%	60.9%	46.7%	43.4	13.7%	45.1%	35.6%	87.9%	28.9%	57.1%	56.4%	47.7%	70.9%	9.83% (active)	68.7%	38.9%	21.7%	
COc1cccc(CNc2c3ccccc3nc3ccccc23)c1OC	19.8	14.4%	68%	35.5%	34.5%	37.6	55.8%	51.3%	13%	66.1%	79.2%	36.3%	30.9%	25.2%	59.5%	33.7%	-4.13% (active)	39.5%	17.9%	
COc1ccc(-c2nc3c(c(-c4ccc(Cl)cc4)nn3-c3ccccc3)c(-c3ccccc3)c2C#N)cc1	109	101%	85.7%	103%	99.6%	91.3	100%	98.5%	101%	108%	109%	107%	105%	101%	120%	94.8%	111%		102%	107%
CNC(=O)c1cc(Oc2ccc3c(c2)sc2nc(-c4ccc(Cl)c(C(F)(F)F)c4)cn23)ccn1	65	56%	81.4%	77.2%	71.9%	45.3	18.8%	60.6%	50%	80.1%	59.4%	46.7%	64.4%	58.8%	48.3%	74.1%	50.6%	47.4%	41.6%	
Fc1ccc(/C=C/[C@@H]2C[C@@H](F)CCO2)cc1	93.7	99.9%	99.3%	93.8%	111%	43.6	98%	90.9%	96.9%	92.9%	110%	97.3%	100%	87%	94.2%	86.8%	109%	86.8%	70.1%	
Cc1ccc2c(c1)=C/C(=C\c1cc(-c3ccccc3)[nH]c1O)C(=O)N=2	26.7	7.77% (active)	48%	34.1%	40.1%	61.2	47%	29.9%	35.8%	60.8%	3.31% (active)	52%	42.5%	55.4%	68.3%	42.3%	24.7%	20%	18.8%	
C=C1C(=O)O[C@H]2[C@H]1CC/C(COC(=O)NCc1ccc(Cn3c(=O)sn(-c4ccccc4)c3=O)cc1)=C\CC[C@@]1(C)O[C@@H]21	32.4	20.1%	9.33% (active)	92.4%	40.4%	64	95.1%	48.2%	6.38% (active)	47%	49.6%	77.1%	33.9%	66.6%	4.49% (active)	15.6%	127%	-9.16% (active)	-5.87% (active)	
C[C@H]1[C@H](C)CC[C@]2(C(=O)NCCNCCN)CC[C@]3(C)C(=CC[C@@H]4[C@@]5(C)CCC(=O)C(C)(C)[C@@H]5CC[C@]43C)[C@H]12	13.1	4.06% (active)	65%	71.6%	-28.6% (active)	38.5	85.3%	77.5%	-76.7% (active)	81.5%	91.4%	79.4%	68.2%	60.3%	74%	61.5%	75%	-11.7% (active)	-9.76% (active)	
COc1cc2c(c(OC)c1OC)C(=O)CC(c1cccc(C(=O)Nc3ccccc3Br)c1)O2 (centres undefined)	88.1	84%	76.2%	88.4%	94.8%	68.4	80.2%	80.8%	84.2%	104%	87.7%	99.1%	80%	70.2%	94.2%	84.6%	91%		68.6%	89.7%
CCOC(=O)/C=C1\S/C(=N\Nc2cc(=O)[nH]c3ccc(Br)cc23)N(c2ccccc2)C1=O	42.3	104%	80.4%	90.4%	77.1%	44.1	98.3%	78.6%	90.6%	95.3%	99.3%	97.2%	78.9%	60.1%	90.8%	69.9%	95.6%	10.5%	21.4%	
Cc1c2ncccc2nc2[nH]c3ccc(OCCN(C)C)cc3c12	15.7	5.4% (active)	63%	15.3%	20.3%	12.1	47%	35.2%	18%	78.5%	33.7%	49.2%	13.9%	19.1%	31%	63.3%	79.9%	6.43% (active)	9.61% (active)	
COc1cc2c(c(OC)c1OC)C(=O)CC(c1cccc(C(=O)Nc3ccc(C#N)cc3)c1)O2 (centres undefined)	63	86.4%	74.8%	89.5%	94.7%	39.2	37.5%	34.8%	79.6%	95.6%	74.6%	80.2%	72.1%	52%	92.3%	71.6%	72.1%	25%	20%	
O=C(/C=C/c1ccco1)Nc1ncc(Cc2cc(Cl)ccc2Cl)s1	13.5	9.68% (active)	16.6%	44.8%	18.9%	25.3	15.2%	26.9%	25.9%	57%	36.3%	34.2%	29.6%	36.6%	51.5%	36.5%	10.3%		14%	35.7%
Cc1cc(O)c(=O)cc2c1C[C@H]1CC(C)(C)/C=C/C[C@]3(C)Oc4cc(=O)c(O)cc(C)c4C[C@H]3C[C@H](O)[C@@]1(C)O2	17.3	7.77% (active)	23.5%	4.62% (active)	2.67% (active)		-9.26% (active)	-56.5% (active)	6.33% (active)	5.5% (active)	-0.26% (active)	1.96% (active)	0.888% (active)	-3.55% (active)	12.8%	0.0892% (active)	12.3%	9.98% (active)	7.8% (active)	6.64% (active)
CCOC(=O)c1nnn(-c2no[n+]([O-])c2-c2ccc(OC)cc2)c1COc1cccc2cccnc12	22.2	3.79% (active)	73.1%	25.2%	14.9%		-22.4% (active)	8.44% (active)	-43.1% (active)	58.2%	3.57% (active)	44.8%	3.95% (active)	34.3%	33.2%	24.1%	103%	4.84% (active)	10%	21.8%

From PubChem BioAssay (NCI)
